Measurements as given in PubChem BioAssay (NCI).
The panel holds about 83,000 compounds, 20% with a hit somewhere; the sample as a whole holds those more often.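 Assay: single dose, 48 h. Readout: percent growth (0 = no net growth; negative = cell death). Active: <10.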 The source made the active and inactive calls.

Assays:
Assay in all cases: NCI-60 one-dose screen, 48 h (100 = growth as untreated, 0 = no growth, -100 = all killed)
Settings in all cases: 10 µM unless noted
[1] = system: DU-145 prostate
[2] = system: K-562 leukemia
[3] = system: MALME-3M melanoma
[4] = system: MDA-MB-231 breast
[5] = system: RXF 393 renal
[6] = system: SF-268 CNS
[7] = system: SF-295 CNS
[8] = system: SF-539 CNS
[9] = system: UACC-257 melanoma
[10] = system: M14 melanoma
[11] = system: HCT-15 colon
[12] = system: HT29 colon
[13] = system: SNB-75 CNS
[14] = system: SNB-19 CNS
[15] = system: U251 CNS
[16] = system: PC-3 prostate
[17] = system: SK-MEL-5 melanoma
[18] = system: UACC-62 melanoma
[19] = system: LOX IMVI melanoma
[20] = system: SK-MEL-28 melanoma

Measured: growth

COc1ccc(-c2nc(SCC(=O)Nc3nc(-c4ccccc4)cs3)[nH]c(=O)c2C#N)cc1
inactive: [1] 118% | [2] 93.5% | [3] 90.1% | [4] 95.1% | [5] 96.6% | [6] 95.9% | [7] 96.3% | [8] 103% | [9] 109% | [10] 89.6% | [11] 109% | [12] 115% | [13] 70.4% | [14] 109% | [15] 103% | [16] 86% | [17] 102% | [18] 92.1% | [19] 92.9% | [20] 104%

CCOc1ccccc1-n1c(CN2CCN(C(=O)COc3ccc(CNCCCCCCN4C5CCCC4CC(OC(=O)Nc4cc(C)ccc4OC)C5)cc3)CC2)nc2ccccc2c1=O (stereo unspecified)
active: [1] -98.5% | [2] -56.9% | [3] -84.9% | [4] -91.1% | [5] -76.8% | [6] -77.1% | [7] -92.6% | [8] -92.8% | [9] -95.6% | [10] -77.6% | [11] -84.4% | [12] -85.6% | [13] -99.2% | [14] -89.9% | [15] -99.2% | [16] -85.6% | [17] -96.5% | [18] -89.3% | [19] -92% | [20] -93%

CCN(CC)c1ccc(C(=O)c2ccc(N(CC)CC)cc2)cc1
inactive: [1] 20.2% | [2] 14.7% | [3] 67.2% | [4] 18.4% | [6] 45.6% | [7] 11% | [9] 76.2% | [11] 27.4% | [14] 38.7% | [15] 20.8% | [16] 26.4% | [17] 23.7% | [18] 37.6% | [19] 32.6% | [20] 51.3%
active: [5] -36.5% | [8] 0.464% | [10] 0.748% | [12] 4.92% | [13] -11.9%

O=c1c2c3c(sc2nc(N/N=C/c2ccc(Br)cc2)n1Cc1ccccc1)CCCC3
inactive: [1] 81.6% | [2] 79.9% | [3] 91.6% | [4] 50.2% | [5] 73.2% | [6] 68.4% | [7] 34.3% | [8] 50% | [9] 78.9% | [10] 75.8% | [11] 78.1% | [12] 101% | [13] 106% | [14] 76.4% | [15] 70.3% | [16] 70.2% | [17] 87.2% | [18] 88.7% | [19] 73% | [20] 120%

CCOC(=O)c1csc(NC(=O)COc2cccc(/C=C3\Oc4cc(OC)ccc4C3=O)c2)n1
inactive: [1] 102% | [2] 52.1% | [3] 109% | [4] 67.9% | [5] 114% | [6] 109% | [7] 121% | [8] 106% | [9] 91.7% | [10] 111% | [11] 79.2% | [12] 101% | [13] 78.4% | [14] 83.4% | [15] 79.2% | [16] 78.3% | [17] 98.5% | [18] 79% | [19] 66.7% | [20] 119%

CC1O[C@@H](OC2[C@H](OC(=O)/C=C/c3ccc(O)c(O)c3)C(COC3O[C@H](C)C(O)C(O)[C@@H]3O)O[C@@H](OCCc3ccc(O)c(O)c3)[C@H]2O)[C@@H](O)C(O)[C@H]1O (stereo partly specified)
inactive: [1] 106% | [2] 105% | [3] 88.1% | [4] 108% | [5] 125% | [6] 103% | [7] 103% | [8] 94.2% | [9] 80.8% | [10] 97.1% | [11] 100% | [12] 100% | [13] 85.7% | [14] 107% | [15] 99.4% | [17] 103% | [18] 101% | [19] 102% | [20] 110%

NNC(=O)c1nc(N)n(-c2ccc(S(N)(=O)=O)cc2)n1
inactive: [1] 92.8% | [2] 96.5% | [3] 97.8% | [4] 88.6% | [5] 110% | [6] 93.3% | [7] 109% | [8] 89.2% | [9] 97.2% | [10] 94.4% | [11] 107% | [12] 99.9% | [13] 92.5% | [14] 96.4% | [15] 88.8% | [17] 96.9% | [18] 99.2% | [19] 93.3% | [20] 108%

COc1ccccc1CNCCCN1C(=O)c2ccc3c4c(ccc(c24)C1=O)C(=O)N(CCCNCCCCN)C3=O
active: [1] -71.1% | [2] 3.21% | [3] -80.7% | [4] 9.4% | [5] -80.9% | [6] 0.101% | [7] 0.192% | [8] -75.3% | [9] -71.8% | [10] -80.2% | [12] -23.9% | [13] -95.3% | [14] -57.8% | [15] -67.4% | [16] -11.8% | [17] -98.3% | [18] -60.1% | [19] -16.3% | [20] -94.1%
inactive: [11] 12.7%

O=C1/C(=C/c2ccc(F)cc2)C=C(c2ccccc2)N1CCc1ccccc1
inactive: [1] 81.6% | [2] 71.4% | [3] 39.1% | [4] 57.5% | [5] 56.2% | [6] 74.2% | [7] 35.9% | [8] 79.5% | [9] 38.6% | [10] 46% | [11] 77.9% | [12] 63.2% | [14] 45.1% | [15] 46.9% | [16] 51.2% | [17] 73% | [18] 50.1% | [19] 70.7% | [20] 72.6%
active: [13] -10.5%

COc1ccc(-c2[nH]c(=S)n(C(CC3(C)NCC(=O)N3n3c(-c4ccccc4)cc(C)nc3=S)c3ccc(OC)cc3)c(=O)c2Br)cc1 (stereo unspecified)
inactive: [1] 66.6% | [2] 14.8% | [3] 90.2% | [4] 79.9% | [5] 65.5% | [6] 75.6% | [7] 61.9% | [8] 58.4% | [9] 88.9% | [10] 70.9% | [11] 39.9% | [12] 40.6% | [14] 55.6% | [15] 55.8% | [17] 79.5% | [18] 50.6% | [19] 41.3% | [20] 83.6%
active: [13] 3.88%

CCCCCCN(CCCCCC)c1ccc(/C=C2/SC(=O)N(c3nc(N4CCCC4)nc(N4CCCC4)n3)C2=O)c(C)c1
inactive: [1] 77.3% | [2] 37.5% | [3] 71.5% | [4] 85.7% | [5] 84.7% | [6] 73.2% | [7] 56.7% | [8] 114% | [9] 72.6% | [10] 69.3% | [11] 57.9% | [12] 51.8% | [13] 83.3% | [14] 84.4% | [15] 53.9% | [16] 53.2% | [17] 58.6% | [18] 52.7% | [19] 71.8% | [20] 74.3%

COc1cc(OC)cc(C2CC(=O)Nc3c2c(C)nn3-c2nc3ccccc3[nH]2)c1 (stereo unspecified)
inactive: [1] 53.3% | [3] 38.3% | [4] 16.5% | [6] 29.3% | [8] 18.4% | [9] 23.9% | [10] 11.8% | [11] 37.2% | [12] 23.5% | [14] 21.9% | [15] 16.8% | [20] 38.1%
active: [2] 9.41% | [5] -0.824% | [7] -62.9% | [13] -3.14% | [17] -62% | [18] -19.2% | [19] 1.34%

CNC(=O)NCC1OC(n2cnc3c(NC(=O)Nc4ccccc4)ncnc32)C(O[Si](C)(C)C(C)(C)C)C1CC(=O)N(C)OC (stereo unspecified)
inactive: [1] 25.3% | [2] 16.1% | [3] 12.3% | [4] 15.2% | [6] 33.2% | [10] 34.4% | [11] 11.9% | [14] 37.2% | [17] 25.9% | [18] 34.4% | [19] 18.6%
active: [5] -68.2% | [7] -41.2% | [8] 0.123% | [9] 5.59% | [12] -25.5% | [13] -7.28% | [15] -15.2% | [16] -20.8% | [20] 7.73%

O=S(=O)(NCCCNc1cc(-c2c(-c3cccc(O)c3)nc3sccn23)ccn1)c1cccc(Cl)c1
inactive: [1] 55.9% | [2] 25.4% | [3] 48.2% | [4] 73.6% | [5] 41.1% | [6] 44.3% | [7] 49.3% | [8] 77.4% | [9] 68.4% | [10] 41.7% | [11] 28.4% | [12] 50.2% | [13] 14.2% | [14] 67.3% | [15] 53.4% | [16] 24.6% | [17] 31.1% | [18] 40.3% | [19] 29.6% | [20] 60.7%

O=C(O)c1ccc2c(c1)CCC2
inactive: [1] 118% | [2] 91.3% | [3] 106% | [4] 117% | [5] 120% | [6] 111% | [7] 103% | [8] 105% | [9] 105% | [10] 101% | [11] 104% | [12] 103% | [13] 107% | [14] 103% | [15] 104% | [16] 106% | [17] 108% | [18] 113% | [19] 97% | [20] 112%
